Among the test systems are NCI-H23 lung; NCI-H226 lung; NCI-H322M lung; HOP-62 NSCLC; NCI-H460 lung; NCI-H522 lung; 786-0 renal; A549/ATCC NSCLC; COLO 205 colon.
Holding throughout (assay): NCI-60 one-dose screen, 48 h (100 = growth as untreated, 0 = no growth, -100 = all killed)
What all share (details): 10 µM unless noted

About 83,000 compounds went through this panel and 20% of them were active in at least one assay; those are over-represented in the sample as a whole.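 The test compound was applied at a single concentration to cells in 96-well plates for 48 hours, and percent growth was recorded.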 A number with no mark means an inactive call. Activity calls are given as the source filed them. Rule for the calls: active = growth percent below 10; inactive = the rest.

The source of these data is PubChem BioAssay (NCI).

On to `CCCCCOC(=O)c1ccc(NC(=O)CNCC(C)C)cc1`, for which the growth in the assay on NCI-H23 lung was 99.4%; with NCI-H226 lung, 84.7%; in the assay with NCI-H322M lung, 91.9%; with HOP-62 NSCLC it was 85.1%; with NCI-H460 lung, 103%; with NCI-H522 lung, 70.1%. Moreover, in the assay with 786-0 renal, the growth is 99.9%.
Consider `CN(C)c1ccc2cc(-c3ccccc3F)c(N)nc2c1`, for which the growth with NCI-H23 lung is 21.4%; in the assay with NCI-H226 lung it was 59.3%; in the assay with NCI-H322M lung, 55.1%; with HOP-62 NSCLC it was 37.4%; with NCI-H460 lung, 15.9%; in the assay with A549/ATCC NSCLC, 22.1%. Further, the growth in the assay with 786-0 renal was 34%.
`O=C1/C(=C/c2ccccc2[N+](=O)[O-])COc2ccc(O)c(O)c21`: the growth is -4.09% (active) in the assay with NCI-H23 lung; -8.66% (active) with NCI-H226 lung; 33.3% in the assay with NCI-H322M lung; 30.3% with HOP-62 NSCLC; 0.563% (active) in the assay on NCI-H460 lung; -45.2% (active) with NCI-H522 lung. The growth is 30.8% with A549/ATCC NSCLC, 10.6% in the assay on 786-0 renal and -32.6% (active) in the assay on COLO 205 colon.
With `COc1ccc(/C(C)=C(\c2ccc(Cl)cc2)c2ccc(OCCN3CCCCC3)cc2)cc1F`, the growth with NCI-H23 lung is 48.1%; in the assay with NCI-H226 lung, 77%; in the assay on NCI-H322M lung, 76.1%; with HOP-62 NSCLC, 16.8%; in the assay with NCI-H460 lung, 7.34% (active); in the assay with NCI-H522 lung, 65.5%. Also, the figures for the growth with A549/ATCC NSCLC, in the assay on 786-0 renal and in the assay on COLO 205 colon were 53%, 2.47% (active) and 5.95% (active), respectively.
With `CN1CCN(c2ccc3nc(/N=C/c4ccc5sc(-c6ccc([N+](=O)[O-])cc6)nc5c4)sc3c2)CC1`, the growth is 99.4% with NCI-H23 lung; 97.9% in the assay with NCI-H226 lung; 105% in the assay on NCI-H322M lung; 120% in the assay on HOP-62 NSCLC; 103% with NCI-H460 lung; 95% in the assay with NCI-H522 lung. Further, the growth with A549/ATCC NSCLC was 98.6%; with 786-0 renal it was 101%.
With `O=C(Nc1ccc(N2CCCCC2)c(Cl)c1)c1ccc(Br)o1`, the growth in the assay on NCI-H23 lung was 81.3%; in the assay on NCI-H226 lung, 82.1%; in the assay on NCI-H322M lung it was 115%; in the assay with HOP-62 NSCLC it was 109%; in the assay on NCI-H460 lung, 69.4%; in the assay on NCI-H522 lung it was 87.2%. The growth is 82.5% in the assay on A549/ATCC NSCLC, 97.6% in the assay with 786-0 renal and 103% in the assay on COLO 205 colon.
